SARS 3CLpro inh – SARS-CoV 3CLpro protease inhibition; P0C6X7; AID 1706; recombinant SARS-CoV 3CLpro, quenched FRET peptide cleavage; inhibition, % at 6 µM; 0.14% of 290,000 active; in the data active = inhibition above about 12%
BJeLR lethal – BJeLR cell viability loss; BJeLR (HRASV12) viability, CellTiter-Glo ATP luminescence, 48 h; inhibition, % (concentration not given with the values); 0.17% of 300,000 active; in the data active = inhibition above about 50%; inconclusive = no clear call, values can overlap the other calls
BoNT F protease – inhibitors of Botulinum neurotoxin F light chain protease; inhibition, % at 10 µM; AID 588497; 0.22% of 360,000 active; Multiplex microsphere protease cleavage assay, flow cytometry; in the data active = inhibition above about 35%, passing the limit was not always enough; inconclusive = no clear call, values can overlap the other calls; note: plate controls were buffer without enzyme for full effect and enzyme alone for no effect
BoNT A protease – BoNT A light chain protease inhibition; multiplex microsphere protease substrate cleavage, flow cytometry; inhibition, % at 10 µM; 0.17% of 360,000 active; AID 588499; note: plate controls were buffer without enzyme for full effect and enzyme alone for no effect
Anthrax LF inh2 – inhibitors of Bacillus anthracis lethal factor protease; multiplex microsphere protease cleavage assay, LF; inhibition, % at 10 µM; P15917; 0.12% of 360,000 active; AID 588501; note: plate controls were buffer without enzyme for full effect and enzyme alone for no effect
Autofluor counter – counter-screen for toxin protease inhibitors: compound fluorescence; compound autofluorescence counterscreen, microsphere flow cytometry; stronger effect = higher value; fluorescence intensity (no concentration beside the values); 3.1% of 360,000 active; in the data active = fluorescence intensity above about 16000; inconclusive = no clear call, values can overlap the other calls
An asterisk follows results filed as active; ? = inconclusive; · = no result given. Only some compounds are listed: those with a hit (about 3.6% of all), similar ones and a draw of the others. Cut-off read from the data, not from the text of the source, unless noted: active = inhibition above about 30%; inconclusive = no clear call, values can overlap the other calls; inactive = below that.

SMILES | SARS 3CLpro inh | BJeLR lethal | BoNT F protease | BoNT A protease | Anthrax LF inh2 | Autofluor counter
O=C(COc1ccc(Cl)cc1)NCc1n[nH]c(=O)c2ccccc12 | · | 14 | -6 | 0 | -1 | 6277
COC(=O)c1ccccc1NC(=O)N1CCN(C/C=C/c2ccccc2)CC1 | -1 | 6 | -2 | 0 | -2 | 20603*
NC(=O)c1ccccc1NC(=O)NC1CCCCC1 | -4 | 6 | -1 | ? | -3 | 22128*
O=C(Cn1cncn1)c1ccccc1Br | 1 | -15 | -7 | 4 | 27 | 3816
O=C(OCCN1CCCCC1)c1ccc(O)cc1 | 1 | -8 | 5 | 3 | 1 | 21154*
COc1cccc(/C=C/c2ccccn2)c1O | -2 | -4 | -84 | -21 | -18 | 24116*
CC(=O)N1CCN(C(c2ccccc2)c2ccccc2)CC1 | · | · | · | -2 | 3 | ·
CCN1CCN(C(c2cccs2)C(C)NC(=O)c2ccccc2)CC1 (stereo not given) | -10 | 7 | 6 | 0 | 4 | 5988
Cc1cccc(NS(=O)(=O)c2ccc(C)c(C(=O)NC3CCN(Cc4ccccc4)CC3)c2)c1 | · | · | 18 | 9 | 3 | 30942*
CC(=O)Nc1ccc(OC(=O)N2CCCCC2)cc1 | 4 | · | -1 | 0 | 0 | 22883*
O=c1[nH]c2cc3c(cc2cc1C(c1nnnn1CC1CCCO1)N1CCCCCC1)OCCO3 (stereo not given) | 0 | 0 | -6 | -4 | 1 | 22706*
CCOC(=O)c1c(C)c(C(=O)NCc2cccs2)c(C)n1CC | 0 | -10 | 2 | 1 | -1 | 20405*
O=C(c1cccn2c(=O)c3ccccc3nc12)N1CCN(Cc2ccc3c(c2)OCO3)CC1 | -2 | -1 | 0 | 0 | 1 | 20636*
CCOC(=O)CNC(=O)Cn1cnc2c(nnn2-c2ccc(C)cc2)c1=O | 5 | -12 | 10 | 10 | -12 | 18628*
Cn1c(=O)[nH]c2cc3ccccc3cc21 | -4 | 11 | 3 | ? | 0 | 19393*
COc1ccc(CN2C(=O)c3cccnc3C2=O)cc1S(=O)(=O)NC1CCCCC1C (stereo not given) | -4 | -1 | -9 | 0 | 3 | 5886
O=C(CN1CCN(c2ccc(C(F)(F)F)cn2)CC1)Nc1ccc2c(c1)OCO2 | -2 | -12 | 11 | 0 | 3 | 5437
N=c1n(CCN2CCOCC2)c2ccccc2n1Cc1ccccc1Br | -1 | -1 | -1 | 0 | -1 | 19620*
COc1ccc(N2Cc3ccccc3C2=O)cc1 | -2 | 31 | ? | -3 | -20 | 4399
CCc1cccc(C)c1NC(=O)CSc1nnc(C)o1 | -3 | 8 | 1 | 0 | -2 | 5568
Clc1ccccc1Cn1nnc2c(N3CCCC3)ncnc21 | -1 | -4 | -2 | -1 | -2 | 23668*
Cc1ccc(NC(=O)CC(O)(C(F)(F)F)C(F)(F)F)cc1 | -4 | 6 | -3 | ? | 1 | 22690*
Cc1onc(C(=O)N2CCN(C(c3ccccc3)c3ccccc3)CC2)c1[N+](=O)[O-] | -1 | 75* | -5 | 0 | -13 | 6164
CCN(CC)CC#CCC(O)(c1ccccc1)C1CCCCC1 (stereo not given) | -3 | 3 | -2 | 0 | -9 | 5357
CCOC(=O)C1=C(C)Nc2nnnn2C1c1ccccc1Cl (stereo not given) | 2 | · | 22 | 0 | -2 | 3626
SMILES | SARS 3CLpro inh | BJeLR lethal | BoNT F protease | BoNT A protease | Anthrax LF inh2 | Autofluor counter
CCCCn1c(SCC(=O)Nc2nnc(C)s2)nc2c1c(=O)n(C)c(=O)n2C | 0 | -3 | 2 | ? | 2 | 22970*
CC(=N)c1c(O)c2ccccc2oc1=O | 2 | -9 | -3 | 0 | -9 | 4215
Cc1cc(C)cc(C(=O)N2CCN(c3ccccn3)CC2)c1 | 0 | -7 | 1 | 0 | -2 | 4144
O=C1CN(S(=O)(=O)c2cc(Cl)ccc2Cl)CCN1 | 10 | -5 | -3 | 1 | -2 | 3369
Cc1cc(C(=O)COC(=O)C2=NNC(=O)CC2)c(C)n1-c1ccc(OC(F)F)cc1 | 1 | 7 | 1 | 0 | -2 | 2719
CCN1C(=O)/C(=C/c2ccc(N3CCCC3)cc2)NC1=S | -4 | -1 | 3 | 10 | 6 | 8291
O=C(NCCCn1ccnc1)c1cc(-c2ccc(Br)cc2)on1 | 8 | 4 | 2 | 0 | 0 | 4461
O=C(CCCCCN1C(=O)c2ccccc2C1=O)Nc1nccs1 | -2 | · | 2 | 2 | 1 | 21980*
CCC(=O)Nc1nnc(S(=O)(=O)N(CC)c2ccc(Cl)cc2)s1 | 1 | -1 | 0 | -2 | 3 | 4343
